FECH inh: inhibitors of human ferrochelatase. 3.3% of 20,000 active. AID 1671448. calls only at 10 µM (by protocol). purified FECH, Ni-mesoporphyrin absorbance 550 nm. P22830;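 active means enzyme reaction rate more than 3 SD below the solvent-only control wells on the same plate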;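 further: lower slope than DMSO wells means FECH inhibition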
Target sequence (P22830 whole entry, looked up): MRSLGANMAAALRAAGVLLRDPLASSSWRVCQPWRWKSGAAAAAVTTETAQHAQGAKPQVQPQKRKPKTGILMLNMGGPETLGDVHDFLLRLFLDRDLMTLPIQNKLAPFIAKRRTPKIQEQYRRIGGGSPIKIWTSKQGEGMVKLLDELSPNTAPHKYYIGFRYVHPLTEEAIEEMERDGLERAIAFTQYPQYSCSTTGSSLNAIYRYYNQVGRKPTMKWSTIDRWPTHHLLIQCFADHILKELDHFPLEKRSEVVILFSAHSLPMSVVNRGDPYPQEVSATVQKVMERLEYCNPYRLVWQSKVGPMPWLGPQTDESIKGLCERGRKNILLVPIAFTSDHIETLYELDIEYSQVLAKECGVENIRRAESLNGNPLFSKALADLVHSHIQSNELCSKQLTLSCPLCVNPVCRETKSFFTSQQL
Numbers without * were called inactive. This excerpt belongs to a sample that is enriched for hits.

`CCc1c(C)nc2ncnn2c1Sc1ccc(NC(=O)Nc2ccc(OC)cc2OC)cc1` gave FECH inh active.
`Cc1cc(Sc2ccccc2NC(=O)Nc2ccc(Br)cc2F)n2ncnc2n1` gave FECH inh inactive.
For CCCc1c(C)nc2ncnn2c1Sc1ccc(NC(C)=O)cc1 the results were FECH inh inactive.
O=C1NCC(=O)N2C[C@H](Nc3nccc(CCC(F)(F)F)n3)C[C@@H]12 was read as FECH inh inactive.
For Cc1cc(NC(=O)c2ccc(C)c(C)c2)n(-c2ncnc3c2cnn3-c2ccc(Cl)cc2)n1 the results were FECH inh inactive.
`CCN(C(=O)CSCc1nc(-c2ccc(Cl)cc2)no1)c1cccc(C)c1` gave FECH inh inactive.
`CCN1CCN(C(=O)CN2c3ccc(Br)cc3-c3ccccc3S2(=O)=O)CC1` gave FECH inh inactive.
For COc1cccc(NC(=O)CN2CCN(Cc3ccc(C)cc3)S2(=O)=O)c1 the results were FECH inh active.
For CC(=O)Nc1ccc(CNC(=O)CN2CCCN(C(=O)C3CC3)CC2)cc1 the results were FECH inh inactive.
Screening O=C(NC1CCCC1)c1nc[nH]c1C(=O)NCc1ccccc1 returned FECH inh inactive.
`CCO[C@H]1[C@H](NC(=O)CCCn2cncn2)c2ccccc2C12CCNCC2` gave FECH inh inactive.
COc1cccc(NCc2cc(=O)n3[nH]c(NCc4ccc(F)cc4)nc3n2)c1 was read as FECH inh inactive.
For CCOCCCNc1nc(Nc2ccc(OC)cc2)c2cnn(-c3ccccc3)c2n1 the results were FECH inh inactive.
Screening COc1ccc(CNc2nc3nc(CNc4cccc(C(F)(F)F)c4)cc(=O)n3[nH]2)cc1 returned FECH inh inactive.
`Cc1cccc(CN2CC(=O)N(Cc3ccc(Cl)cc3)c3ccccc3S2(=O)=O)c1` gave FECH inh inactive.
`CCCC(=O)N(Cc1nc2nc(C)c(Cl)c(C)n2n1)c1ccc(OC)cc1` gave FECH inh inactive.
For Cc1ccccc1-c1nc2nc(CNc3cccc(C(F)(F)F)c3)cc(=O)n2[nH]1 the results were FECH inh inactive.
CCc1c(C)nc2ncnn2c1Sc1ccc(NC(=O)Nc2ccc(F)cc2)cc1 was read as FECH inh inactive.
`COc1ccc(C)cc1NC(=O)Cn1ccnc1-c1nccn1C` gave FECH inh inactive.
Screening Cc1c(-c2nccn2Cc2cccnc2)oc2ccccc12 returned FECH inh active.
For COc1ccccc1CNC(=O)c1[nH]cnc1C(=O)NCC1CCCCC1 the results were FECH inh active.
For CCN(CC)C1CCN(C(=O)CCC(=O)NC2CCCCCCC2)C1 (stereo unspecified) the results were FECH inh active.
Screening CCOc1ccc(NC(=O)CN2CCN(Cc3ccc(F)cc3)S2(=O)=O)cc1 returned FECH inh inactive.
Screening Nc1ccc(-n2ccc(-c3ccccc3)n2)cn1 returned FECH inh inactive.
Cc1ccc(C2=CC(c3ccccc3Cl)n3nc(NS(=O)(=O)c4ccc(C)cc4)nc3N2)cc1 (stereo unspecified) was read as FECH inh inactive.
Screening CCc1ccccc1NS(=O)(=O)c1cc(C(=O)N2CCCC2)cs1 returned FECH inh inactive.
For CC(=O)N1CCn2nc(C(=O)NCc3nc4cc(C(C)(C)C)ccc4o3)cc2C1 the results were FECH inh inactive.
`COC(=O)CN(c1nc2nc(C)cc(C)n2n1)S(=O)(=O)c1ccc(Cl)cc1` gave FECH inh inactive.
Screening CCCc1c(C)nc2ncnn2c1Sc1ccc(NC(=O)c2ccc(F)cc2)cc1 returned FECH inh inactive.
CCc1cc(CN(C)C(=O)c2cn3c4c(cccc4c2=O)CC3)on1 was read as FECH inh active.
Screening COc1ccc(CNc2nc3nc(CN4CCN(c5ccccc5)CC4)cc(=O)n3[nH]2)cc1 returned FECH inh inactive.
COc1cccc(-c2ccc(C(=O)NCc3noc(C(C)C)n3)cn2)c1F was read as FECH inh inactive.
CC(=O)c1ccc(NC(=O)Cn2c(C(=O)OC(C)C)cc3ccsc32)cc1 was read as FECH inh active.
For c1cn(Cc2ccc3c(c2)OCO3)c(-c2ccc(C3CCCCO3)o2)n1 (stereo unspecified) the results were FECH inh inactive.
For CCN1C(SCc2ccc(N3CCCC3=O)cc2)=NS(=O)(=O)c2ccccc21 the results were FECH inh active.
`CCc1ccccc1NC(=O)C(=O)N1CCN(C)C2(CCN(C)CC2)C1` gave FECH inh inactive.
Cc1ccccc1-c1nc2nc(CN3CCc4ccccc4C3)cc(=O)n2[nH]1 was read as FECH inh inactive.
`CCC(C(=O)N1C[C@@H]2[C@H](C1)[C@H]1CC[C@@H]2O1)n1cccn1` (stereo partly specified) gave FECH inh inactive.
For O=C(c1ccc(C2CCNC2)cc1)N1CCC2(C=Cc3ccccc32)CC1 (stereo unspecified) the results were FECH inh inactive.
COc1ccc(Nc2cc(C)nc(Nc3ccc(NC(=O)c4cccc(C)c4)cc3)n2)cc1 was read as FECH inh inactive.
`NS(=O)(=O)c1ccc(NC(=O)c2ccc(-c3nc(-c4ccccc4)no3)cc2)cc1` gave FECH inh inactive.
`COC(=O)CC1=CC(=O)N(CC(=O)Nc2ccc(Br)cc2)c2ccccc2N1` gave FECH inh inactive.
For Cc1sc2nc(CCN)nc(N3C[C@@H]4CC[C@H]3C4)c2c1C the results were FECH inh inactive.
`CCOC(=O)CCc1c(C)nc2nc(CNc3cc(Cl)ccc3OC)[nH]n2c1=O` gave FECH inh inactive.
For COc1ccc(-c2cc3n(n2)CCC(=O)N3Cc2ccc(C(=O)N3CCc4ccccc43)cc2)cc1 the results were FECH inh inactive.
For COc1ccc(Nc2nc(NC3CCCCCC3)nc3c2cnn3-c2ccccc2)cc1 the results were FECH inh inactive.
For COc1ccccc1-n1cc(C(=O)NCCc2cnc[nH]2)cn1 the results were FECH inh inactive.
CSc1nnc(CC2CCN(C/C=C/c3ccco3)CC2)n1C was read as FECH inh inactive.
O=C(c1csc(S(=O)(=O)Nc2ccccc2F)c1)N1CCCCC1 was read as FECH inh inactive.
Screening Cc1ccc(NC(=O)CN2CCN(Cc3ccccc3C)S2(=O)=O)cc1C returned FECH inh inactive.
`CCc1cc(Sc2ccc(NC(=O)Nc3ccccc3F)cc2)n2ncnc2n1` gave FECH inh inactive.
For CCOC(=O)C1CCN(S(=O)(=O)c2cc(N3C(=O)CCS3(=O)=O)ccc2OC)CC1 the results were FECH inh inactive.
O=C(CN1CCC[C@H]1CN1CCCC1)NCCc1ccc(F)cc1 was read as FECH inh inactive.
C=CCNC(=O)CN1c2ccc(Br)cc2-c2ccccc2S1(=O)=O was read as FECH inh active.
`CCn1c(=O)n(CCN2CCOCC2)c(=O)c2cnc(-c3ccc(Cl)cc3)nc21` gave FECH inh inactive.
Screening COc1ccc(S(=O)(=O)N2CCN(Cc3nc4cccnc4n3-c3ccccc3)CC2)cc1OC returned FECH inh active.
CCc1cc(Sc2ccccc2NC(=O)c2cccc(F)c2)n2ncnc2n1 was read as FECH inh inactive.
NS(=O)(=O)c1ccc(NC(=O)c2cc(-c3ccc(Cl)cc3)on2)cc1 was read as FECH inh active.
Screening Cc1ccccc1-c1nc2nc(CNc3ccc(F)cc3)cc(=O)n2[nH]1 returned FECH inh active.
Screening COc1ccc(CNc2nc3nc(CNc4ccccc4OC)cc(=O)n3[nH]2)cc1 returned FECH inh active.
